Hits are enriched below; roughly 2.6% of the tested compounds scored in any of these assays.
Giardia kill = Small Molecules that selectively kill Giardia lamblia: qHTS | Giardia lamblia trophozoite viability | activity change, % at 7.66 µM, hits read low | actives 0.15% (n = 340,000); in the data active = activity change below about -80%; inconclusive = between about -30% and that limit;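 also: parasites exposed to compound for two days anaerobically before the ATP read; % is scaled to controls: 0 for no effect and ±100 for the full control effect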
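Killing of trophozoites was scored by loss of ATP luminescence after a 48 hrs anaerobic exposure to compounds at 37 deg C, using 100 cells per well.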
HepG2 tox-1 = qHTS for Inhibitors of TGF-b: Cytotox Counterscreen. HepG2 CAGA-GFP viability, ATP luminescence, 18 h. Potency, µM (titrated, usually from 46.1 µM), without a hit: at the highest dose activity change, negative = cytotoxicity, actives largely listed as cytotoxic. actives 0.76% (n = 410,000); also: potency is read from the fitted curve at half-maximal effect
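CellTiter-Glo luminescence gave cytotoxicity after 18 hours at 37 degrees C. The cells were HepG2 CAGA-GFP in 1% FBS DMEM, stimulated with 500 pg/mL TGF-beta after compound addition. %Activity was normalised to no-cell wells (complete cell-killing) and DMSO (no toxicity), and curves were fitted and classified.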
uPA surface inh = qHTS for Inhibitors of Cell Surface uPA Generation. actives 0.31% (n = 330,000). Potency, µM (doses to about 38.3 µM), for the others: at the top dose activity change, negative = inhibition, hits mostly inhibitors. cell surface uPA generation assay, qHTS. AID 540303, 2011; active = well fitted inhibition curve with a large enough effect; inconclusive = small, poorly fitted or top-dose-only effect; inactive = no such curve, though single readings can be large or run the other way; tested in mouse RAW 264.7 cells; also: potency is read from the fitted curve at half-maximal effect; % is scaled to controls: 0 for no effect and ±100 for the full control effect; nearly all actives have a fitted effect of over 55% in size
ATXN2 expr inh = Primary qHTS for Inhibitors of ATXN expression. actives 0.72% (n = 360,000). HEK-293 ATXN2-luciferase reporter, luminescence, 24 h. Potency, µM (top dose mostly 57 µM), for the others: at the highest dose activity change, negative = inhibition, actives largely listed as inhibitors; also: potency is read from the fitted curve at half-maximal effect; % is scaled to controls: 0 for no effect and ±100 for the full control effect; nearly all actives have a fitted effect of over 55% in size
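qHTS (up to 57 uM final) was run with 24 h compound exposure of reporter cells at 37 °C. Each well was multiplexed: SteadyGlo luminescence measured ATXN2-luciferase expression after a fluorogenic Gly-Phe-AFC viability readout (25 uM final).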
TGFb SMAD3 inh = qHTS for Inhibitors of TGF-b; HepG2 CAGA-GFP TGF-b/SMAD3 reporter, GFP fluorescence, 18 h; TGF-beta stimulated, 500 pg/mL final; AID 588855, 2011; Potency, µM (doses to about 46.1 µM), for inactives: at the top dose activity, negative = inhibition, actives largely listed as inhibitors; actives 1.2% (n = 410,000); also: potency is read from the fitted curve at half-maximal effect; % is scaled to controls: 0 for no effect and ±100 for the full control effect; nearly all actives have a fitted effect of over 65% in size
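HEPG2 CAGA-GFP reporter cells (1000/well, DMEM with 1% FBS) received compounds, then recombinant TGF-beta at 500 pg/mL final for 18 hours at 37 degrees C. Per-cell GFP summed per well was normalised to unstimulated and stimulated DMSO controls before curve fitting.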
S2 tox = Viability Counterscreen for Primary qHTS for Inhibitors of ATXN expression | actives 0.49% (n = 400,000) | S2 cells (HEK-293 line with an ATXN2-luciferase reporter) viability, CellTiter-Fluor protease fluorescence, 24 h | AID 651635, 2014 | Potency, µM (highest dose often 56.7 µM), most hits filed as cytotoxic; also: potency is read from the fitted curve at half-maximal effect; nearly all actives have a fitted effect of over 40% in size
TGFb confirm = qHTS for Inhibitors of TGF-b: Confirmation of Cherry Picks; actives 63% (n = 1,600); AID 720534, 2013; HepG2 CAGA-GFP TGF-b reporter, GFP fluorescence, 18 h; cells stimulated with TGF-beta, 500 pg/mL; Potency, µM (top dose mostly 46.1 µM), for inactives: at the highest dose activity, negative = inhibition, most hits filed as inhibitors; shares compounds with TGFb SMAD3 inh; also: potency is read from the fitted curve at half-maximal effect; % is scaled to controls: 0 for no effect and ±100 for the full control effect; nearly all actives have a fitted effect of over 65% in size
HepG2 tox-2 = qHTS for Inhibitors of TGF-b: Cytotox Counterscreen for Cherry Picks. Potency, µM (highest dose often 46.1 µM), inactives show at the top dose activity, negative = cytotoxicity, actives largely listed as inhibitors. HepG2 CAGA-GFP viability, ATP luminescence, 18 h; cells stimulated with TGF-beta, 500 pg/mL. shares compounds with TGFb SMAD3 inh. actives 27% (n = 1,600); also: potency is read from the fitted curve at half-maximal effect; % is scaled to controls: 0 for no effect and ±100 for the full control effect; nearly all actives have a fitted effect of over 70% in size
CCL64 TGFb inh = qHTS for Inhibitors of TGF-b: CCL64 Cells Orthogonal Assay for Cherry Picks; CCL64 CAGA-GFP reporter, TGF-b stimulated, GFP fluorescence, 18 h; Potency, µM (highest dose often 46.1 µM), without a hit: top-dose activity, negative = inhibition, most hits filed as inhibitors; actives 41% (n = 1,600); shares compounds with TGFb SMAD3 inh; also: potency is read from the fitted curve at half-maximal effect; nearly all actives have a fitted effect of over 65% in size
TGFb COP inh = qHTS for Inhibitors of TGF-b: Hit Validation in HepG2 Cells using COP promoter; HepG2 COP-GFP TGF-b reporter, GFP fluorescence, 18 h; cells stimulated by added recombinant TGF-beta; AID 720537, 2013; shares compounds with TGFb SMAD3 inh; Potency, µM (doses to about 46.1 µM), without a hit: at the top dose activity, negative = inhibition, actives largely listed as inhibitors; actives 3% (n = 1,600); also: potency is read from the fitted curve at half-maximal effect; nearly all actives have a fitted effect of over 70% in size
* marks the source's active call; other numbers are inactive results. Unless noted, calls follow the shape of the dose curve; as a rule, active = well fitted curve in the direction sought with a large enough effect; inconclusive = small, poorly fitted or top-dose-only effect, or another doubt; inactive = no such curve, though single readings can be large; an effect the other way counts as inactive or inconclusive.

Screening COc1cc(Cl)ccc1OCc1cc(C(=O)N(C)Cc2cccc3cnccc23)no1 returned Giardia kill 2, HepG2 tox-1 -39%, uPA surface inh -5%, ATXN2 expr inh 2%, TGFb SMAD3 inh 11µM*, S2 tox inactive, TGFb confirm 15µM*, HepG2 tox-2 inconclusive, CCL64 TGFb inh inconclusive and TGFb COP inh 14%.
`Oc1c(CN2CCc3ccccc3C2)cc(Cl)c2cccnc12` gave Giardia kill 4, HepG2 tox-1 -56%, uPA surface inh inconclusive, ATXN2 expr inh 5.6µM*, TGFb SMAD3 inh 5.6µM* and S2 tox 4µM*.
`COc1ccc(OC)c(N=c2oc3cc(O)ccc3cc2C(N)=O)c1` gave Giardia kill 7, HepG2 tox-1 -53%, uPA surface inh 0%, ATXN2 expr inh -13%, TGFb SMAD3 inh 14% and S2 tox inconclusive.
For Cc1cc(S(=O)(=O)N2CCN(CC(=O)NCCc3cccs3)CC2)ccc1Br the results were Giardia kill -14, HepG2 tox-1 -8%, uPA surface inh -1%, ATXN2 expr inh -15%, TGFb SMAD3 inh 11µM*, S2 tox inactive, TGFb confirm inconclusive, HepG2 tox-2 -10%, CCL64 TGFb inh -10% and TGFb COP inh 25%.
`Oc1c(CN2CCCCC2)cc(Br)c2cccnc12` gave Giardia kill 7, HepG2 tox-1 -46%, uPA surface inh inconclusive, ATXN2 expr inh 4µM*, TGFb SMAD3 inh 2.8µM*, S2 tox 3.5µM*, TGFb confirm 21µM*, HepG2 tox-2 inconclusive, CCL64 TGFb inh 7.3µM* and TGFb COP inh 19%.
For OCCN1CCN(Cc2ccc3c(c2)CN(Cc2cccn2-c2ccccn2)CCO3)CC1 the results were S2 tox inactive.
